# From PubChem BioAssay (NCI)
# “And” between values parts separate entries of the source, which are not always exact repeats. Equal entries are not always repeated. This is part of a sample that, as a whole, favours compounds with a hit. Of some 83,000 tested, about 20% had one in any assay.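 Interpretation: 100, growth as untreated; towards 0, rising growth inhibition; 0, no net growth; 0 to -100, cell death. Compounds scoring below 10 were considered active.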 Values without a mark were called inactive. The source made the active and inactive calls.
# Test system: MDA-MB-468 breast
# Assay: NCI-60 one-dose screen, 48 h (100 = growth as untreated, 0 = no growth, -100 = all killed)
# Conditions: 10 µM unless noted
row,SMILES,growth
1,O=c1c(CNc2ccc(S(=O)(=O)Nc3nccs3)cc2)coc2ccccc12,92.9%
2,O=C1/C(=C/c2cccc([N+](=O)[O-])c2)COc2ccc(O)cc21,36.9%
3,Cn1cc(-c2csc(-c3c[nH]c4ccc(F)cc34)n2)c2cnccc21,-49.6% (active)
4,CC1OC(O[C@@H]2C(O)C(CO)OC(O[C@H]3COC(O[C@H]4CC[C@]5(C)[C@H]6CC[C@]78OC[C@@]9(CC[C@](C)(C=O)C[C@H]97)[C@H](O)C[C@@]8(C)[C@]6(C)CC[C@H]5C4(C)C)[C@@H](OC4OC(CO)[C@@H](O)[C@@H](O)[C@@H]4O)[C@@H]3O)[C@H]2OC2OC[C@@H](O)[C@@H](O)[C@@H]2O)[C@@H](O)[C@@H](O)[C@H]1O (some centres not stated),34.5%
5,Cc1ccc(S(=O)(=O)NCCCNc2nccc(-c3c(-c4cccc(F)c4)nc4occn34)n2)cc1,55.6%
6,COC1=CC(c2ccc[nH]2)=N/C1=C\c1[nH]c(C)c(C(=O)OCc2ccccc2)c1C,-83.2% (active)
7,COc1cc2ncn3c(=O)c4c5c(sc4nc3c2cc1OC)CCCC5,101%
8,CN(C)c1ccc(C(C#N)(c2ccccc2)c2ccc(N(C)C)cc2)cc1,82.8%
9,CCCCCC/C=N/Nc1ccc([N+](=O)[O-])cn1,108%
10,COc1ccc(C2CC(c3ccc(OC)cc3OC)=NN2c2ccc(S(N)(=O)=O)cc2)cc1 (configuration not stated),64.8%
11,CC1=CC(C)(C)NC(=S)N1c1ccc(S(=O)(=O)O)c2cccc(S(=O)(=O)O)c12,107%
12,CCCC(CC)(C(=O)Nc1ccc2nc(C)cc(N)c2c1)C(=O)Nc1ccc2nc(C)cc(N)c2c1,87%
13,Cn1cc(-c2nonc2-c2c[nH]c3ccccc23)c2cccnc21,-12.9% (active)
14,COC(=O)[C@]12CC[C@@H](C)[C@H](C)[C@@H]1C1=CC(=O)[C@@H]3[C@@]4(C)C[C@@H](OC(C)=O)[C@H](OC(C)=O)[C@@](C)(COC(C)=O)[C@@H]4C(=O)C[C@@]3(C)[C@]1(C)CC2,35.3%
15,CC(=O)Nc1ccc2c(c1)Cc1cc(F)ccc1-2,101%
16,COC1C(O)CC(OC2CC(OC3CC(O[C@@H]4C(=O)c5c(cc6cc(OC7CC(OC8CC(O)C(O)C(C)O8)C(O)C(C)O7)c(C)c(O)c6c5O)CC4[C@H](OC)C(=O)O)OC(C)C3O)OC(C)C2O)OC1C (some centres not stated),15.8%

row,SMILES,growth
1,FC(F)(F)Oc1cccc(-c2cc(NCCCCCCNc3cc(-c4cccc(OC(F)(F)F)c4)nc4ccc(N5CCCC5)cc34)c3cc(N4CCCC4)ccc3n2)c1,-68.1% (active)
2,O=C(Nc1ccccc1)Nc1ccc(Nc2ncnc3sc4c(c23)CCCC4)cc1,96.9%
3,Cc1cc(Cl)ccc1NC(=O)/C(Cl)=C1/Sc2ccccc2NC1=O,95.1%
4,CS(=O)(=O)Nc1cc(-c2ccc3ncnc(Nc4cccc(Cl)c4)c3c2)cnc1Cl,-55.7% (active)
5,COc1ccc(NS(=O)(=O)N2CCCCC2)cc1,105%
6,O=[N+]([O-])c1ccc(Nc2nc(NCCN3CCOCC3)ncc2[N+](=O)[O-])cc1,70.8%
7,C[C@]12CCC3c4ccc(O)cc4C[C@@H](CCCCCCCCCS(=O)CCCC(F)(F)C(F)(F)F)C3C1CC[C@@H]2O (some centres not stated),88%
8,COc1cc2c(c(OC)c1OC)-c1ccc(N=NC(N)=S)c(=O)cc1[C@@H](NC(C)=O)CC2,-40.8% (active)
9,O=C(Oc1cccc(OC(=O)c2ccccc2)c1)c1ccccc1,110% and 101%
10,CC(C)=NNc1ccccn1,12.9%
11,CC[C@H]1CN2CCc3cc(OC)c(OC)cc3C2C[C@@H]1CC1NCCc2cc(OC)c(OC)cc21 (some centres not stated),-59.5% (active)
12,COc1ccc(-c2cc(-c3ccc(N4CCOCC4)cc3)n3c(n2)nc2ccccc23)cc1OC,93.7%
13,Cc1ccc2c(c1)sc(-c1ccc(N(C)C)cc1)[n+]2C,-11.3% (active)
14,Cc1csc(N/N=C/c2ccncc2)n1,107%
15,C=C1C(=O)O[C@H]2[C@H]1CC/C(COC(=O)NCc1ccc(Cn3c(=O)sn(CCCCl)c3=O)cc1)=C\CC[C@@]1(C)O[C@@H]21,-52% (active)
16,Cc1ccc(Nc2c(C(N)=O)cnc3ccc(-c4csc(N)n4)cc23)cc1,83.9%
